Experimental data from PubChem BioAssay AID1851 (National Center for Advancing Translational Sciences (NCATS), 2009).
Where “and” joins values, the source holds several entries; their conditions need not be identical. Equal entries are not always repeated. The campaign covered roughly 16,000 compounds. About 5,100 (32%) were called active. Not shown: some 25% with an inconclusive outcome. The list shows a part of the results. Unmarked numbers belong to inactive results. The call rests on the fitted dose curve; in most records, active means well fitted curve in the direction sought with a large enough effect; inconclusive means small, poorly fitted or top-dose-only effect, or effect the other way; inactive means no such curve, though single readings can be large or run the other way.

target: Cytochrome P450 3A4 (Homo sapiens) (UniProt P08684); assay: Cytochrome panel assay with activity outcomes; conditions: recombinant CYP, pro-luciferin dealkylation, luminescence, p450-cyp3a4; series mostly up to 57.1 µM; activity, negative = inhibition: at the top concentration
On the % scale 0 is the no-effect control and ±100 the full control effect.

Sequence of Cytochrome P450 3A4 (Homo sapiens) (P08684 whole entry, looked up): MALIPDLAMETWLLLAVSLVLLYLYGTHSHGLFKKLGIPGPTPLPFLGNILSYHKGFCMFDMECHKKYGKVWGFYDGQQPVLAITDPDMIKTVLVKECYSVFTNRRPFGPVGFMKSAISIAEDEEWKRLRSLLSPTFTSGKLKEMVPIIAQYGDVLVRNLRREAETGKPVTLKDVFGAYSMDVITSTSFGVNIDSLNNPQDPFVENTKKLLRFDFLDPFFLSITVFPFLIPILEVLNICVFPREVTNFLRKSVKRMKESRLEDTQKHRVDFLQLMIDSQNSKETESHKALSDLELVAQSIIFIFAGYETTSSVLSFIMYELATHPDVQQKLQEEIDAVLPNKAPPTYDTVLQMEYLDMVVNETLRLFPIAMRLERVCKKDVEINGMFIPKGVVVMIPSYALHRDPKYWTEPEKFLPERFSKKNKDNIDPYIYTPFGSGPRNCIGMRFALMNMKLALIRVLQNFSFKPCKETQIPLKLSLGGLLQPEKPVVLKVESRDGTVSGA

Structure (SMILES)	activity, negative = inhibition	AC50
CCOC(=O)c1sc(NS(=O)(=O)c2ccccc2)nc1C	-13.8%	
COC(=O)C/C=C\[C@@H](C)[C@@H](/C=N\O[C@@H](C)c1cn([C@H]2COC[C@H]2O)nn1)NS(=O)(=O)c1ccc(C)cc1		3.98 µM (active)
COC(=O)N1CCC2(CCN(Cc3ccccc3OC)CC2)CC1	-11.5%	
N#CCCn1c(=O)cnc2cnc(OCc3ccccc3)nc21	-26.2%	
CC(=O)NC(NC(C)=O)c1ccc(Br)cc1	8.11%	
COc1cccc(C2=NOC(C(=O)Nc3cccnc3)C2)c1 (stereo not given)		12.6 µM (active)
CC(=O)Nc1ccc2c(c1)/C(=C/c1ccc([N+](C)(C)C)cc1)c1ccccc1-2	-11.9% [at 11.4 µM]	
O=C1C(C2=NC(C(=O)O)C3C(=O)N(c4ccc(Cl)cc4)C(=O)C23)=C(O)c2ccccc21 (stereo not given)	16.7%	
CCCCC1(C)Nc2ccccc2-c2nc3ccccc3n21 (stereo not given)		7.08 µM (active)
COc1ccccc1-c1cncnc1Nc1ccc(F)cc1		0.158 µM (active)
c1ccc2c(Nc3ccncc3)nc(-c3ccc4c(c3)OCO4)nc2c1		0.501 µM (active)
CC[N+](C)(CC)CCN1C(=O)c2ccccc2S1(=O)=O	6.19% [at 11.4 µM]	
COc1cc(C2C(C#N)=C(N)N(Nc3ccccc3)C3=C2C(=O)CC(C)(C)C3)ccc1OCc1cccc(F)c1 (stereo not given)		2.51 µM (active)
CC(C)[C@]1(Cl)CC[C@@H]2[C@]3(C)CCC[C@@](C)(C(=O)O)[C@H]3C[C@H](Cl)[C@@]2(Cl)[C@H]1Cl	-26.1% [at 11.4 µM]	
COC(=O)CSc1ncc(OC)c(OC)n1	-5.02%	
COc1cccc(-c2nc(NCCN3CCOCC3)c3ccccc3n2)c1		12.6 µM (active)
COc1cc2c(cc1NC(=O)Nc1ccccc1)oc1ccccc12	-27.3%	
Cc1ccc2c(c1)nnn2C1CCN(CC(=O)N2c3ccccc3CC2C)CC1 (stereo not given)		10 µM (active)
CC(C)CNC(=O)c1nc(-c2ccccc2)n(-c2ccccc2)n1	-3.69%	
Cn1c(CC(=O)Nc2ccc(Cl)c(Cl)c2)nnc1SCC(=O)N1CCN(c2ccccc2)CC1		1.58 µM (active)
CCOC(=O)N1CCN(Cc2nc3c(c(=O)[nH]c(=O)n3C)n2Cc2ccccc2C)CC1		3.98 µM (active)
Cc1ccc(-c2csc(N/N=C/c3ccco3)n2)cc1	-6.49% [at 2.29 µM]	

Structure (SMILES)	activity, negative = inhibition	AC50
COc1ccc(C(C(=O)NC2CCCC2)N(C(=O)c2snc(-c3ccc(F)cc3)c2N)c2ccccc2)cc1 (stereo not given)	-12% [at 2.29 µM]	
Cc1noc(C)c1-c1nccc(-n2ccnc2)n1		1.26 µM (active)
O=c1c(-c2ccc(F)cc2)nc2cnc(N3CCNCC3)nc2n1Cc1ccc(F)cc1		7.94 µM (active)
Cc1ccc2nc(Cc3ccc(N)cc3)[nH]c2c1		1.78 µM (active)
CCn1c2ccccc2c2nnc(NCCCO)nc21	-11.6% [at 11.4 µM]	
CN(Cc1ccco1)c1ncnc2ccc(-c3ccccc3C(F)(F)F)cc12		15.8 µM (active)
COC(=O)N1CCC2(CC1)CN(c1cccc(-c3ccccc3)c1)C2	4.17%	
Cn1cnc([N+](=O)[O-])c1Sc1nc(N)nc2c1ncn2[C@H]1C[C@H](O)[C@@H](CO)O1	-4.33% [at 11.4 µM]	
Cc1ccc(SCC(=O)NNC(=O)C2CCCCC2)cc1		7.94 µM (active)
CC12CC(NC(=O)N1c1cccc(C(=O)NCc3ccccc3)c1)c1ccccc1O2 (stereo not given)	-2.24%	
COc1cccc(-c2ccc3ncnc(NCc4cnc(C)cn4)c3c2)c1		7.94 µM (active)
COc1cccc(C(C#N)N2N=C(C)CC2(C)C)c1O (stereo not given)	-11.6%	
Cc1noc(C)c1-c1nc(N2CCN(C)CC2)c2ccccc2n1	-26.4%	
Cc1[nH]c2ccccc2c1-c1cc(-c2cc(-c3c(C)[nH]c4ccccc34)on2)no1	-5.38% [at 11.4 µM]	
c1c[nH]c(CN2CCOCC2)n1	-23.7% [at 11.4 µM]	
CCCCN1CCC(CCC(=O)c2cc(Cl)c(N)cc2OC)CC1	-12.3%	
CN(C)C(=O)c1ccc(-c2cc(NCc3cccnc3)ncn2)cc1		15.8 µM (active)
C=CCNc1nc(-c2ccc(Cl)cc2)cs1		14.1 µM (active)
COc1ccc2[nH]cc(CCNc3cc(-c4ccoc4)ncn3)c2c1		10 µM (active)
COc1ccc(-c2nc3c([nH]2)c(=O)n(C)c(=O)n3C)c(OC)c1		1.58 µM (active)
CCOc1ccc(-n2ccnc2SCC(=O)Nc2nnc(C)s2)cc1		14.1 µM (active)
Cc1ccc2c(c1)[C@@H]1CN(C)CC[C@@H]1N2S(=O)(=O)c1ccc(F)cc1		2 µM (active)

Structure (SMILES)	activity, negative = inhibition	AC50
COc1ccc(CNc2ncncc2-c2ccccc2CN(C)C)c(OC)c1		0.398 µM (active)
CC(=O)c1cccc(NC(=O)Cc2ccc3c(c2)CCCC3)c1	-26.1%	
Nc1ccc2[nH]cc(CCC(=O)O)c2c1	-1.6% [at 11.4 µM]	
CSc1nnc(-c2sccc2OCc2ccccc2)n1C	-26.2%	
COCCNc1ccnc(-c2ccccc2CN(C)C)n1	-19.7%	
O=S(=O)(c1cccc2c(Cl)cccc12)N1CCCNCC1		5.01 µM (active) and 3.98 µM (active)
CCN(CC)CCNC(=O)c1ccc(Cl)c(S(=O)(=O)Nc2ccccc2OC)c1		14.1 µM (active)
COc1ccccc1CN1CC[C@@]2(CCCN(S(=O)(=O)c3ccccc3)C2)C1		10 µM (active)
Cc1c(Br)c([N+](=O)[O-])nn1CC(=O)NCc1cccs1	-4.17% [at 2.29 µM]	
Cn1c(=O)c(-c2ccc(Cl)cc2)nc2cnc(Nc3ccccc3)nc21	-6.47%	
Fc1cccc(Cl)c1CSc1ncn[nH]1		4.47 µM (active)
Nc1c2c(nc3ccccc13)CCC[C@H]2O	-4.4%	
CC(C)CO/N=C1/[C@H]2O[C@@H]2[C@@H](O)[C@H]2[C@H]1CCn1c(=O)n(-c3ccccc3)c(=O)n12	-14% [at 11.4 µM]	
N#Cc1c2n(c3c(=S)nc[nH]c13)CCCCC2	9.26% [at 2.29 µM]	
O=C(O)CC[C@@H](C(=O)O)N1C(=O)c2ccccc2C1=O	-3.86% [at 11.4 µM]	
Cc1cc(C)c(NC(=O)C(C)Sc2nnc(-c3ccco3)n2-c2ccccc2)c(C)c1 (stereo not given)		3.55 µM (active)
Cc1ccc(S(=O)(=O)N(CC(=O)N2CCN(c3ccc(F)cc3)CC2)C2CCCCC2)cc1		1 µM (active)
Cc1ccc(OCCOCCn2ccnc2)c(Br)c1		0.562 µM (active)
Cc1ccc(C2CC2C(=O)NN)cc1 (stereo not given)		7.94 µM (active)
Cc1cc(Cc2cc(C)cc(C(C)(C)C)c2O)c(O)c(Cc2cc(C)cc(C(C)(C)C)c2O)c1	-19.8% [at 11.4 µM]	
CC(=O)N1CCC2(CC1)CCN(c1cccc(-c3ccccc3)c1)CC2	-17.6%	
COCC(=O)N1CCC2(CC1)CCN(c1cccc(-c3ccccc3)c1)CC2	-2.88%	

Structure (SMILES)	activity, negative = inhibition	AC50
O=C(O)c1cccc(CN2CCCCC2)c1	-0.758% [at 11.4 µM]	
O=C(N[C@@H](c1ccccc1)[C@@H]1C[C@H]1C(=O)NCc1ccccn1)OCc1ccccc1		6.31 µM (active)
COc1ccc(/C=C/C(=O)Oc2cccc(/C=N/NC(=O)COc3c(C)cccc3C)c2)cc1	10.5%	
CC(C)Cc1nnc(NC(=O)c2ccc([N+](=O)[O-])cc2)s1	17.9%	
Cc1c(Cl)cccc1NC(=O)c1ccc(-n2ccnc2)nc1		0.0398 µM (active)
Clc1ccccc1CSc1nnc(/C=C/c2ccccc2)o1	-23.3%	
O=C(O)c1cc2ccccc2c(Cc2cc3ccccc3c(C(=O)O)c2O)c1O (tested in a mixture with another compound)	-32.8% [at 25.6 µM]	
CC(=O)Nc1cccc(C(=O)OC(C(=O)c2ccc(C)c(C)c2)c2ccccc2)c1 (stereo not given)	8% [at 2.29 µM]	
COc1cc(=O)n2c(n1)SCCC2	-0.256% [at 2.29 µM]	
COc1cccc(-c2ccc3ncnc(N4CCOCC4)c3c2)c1		10 µM (active)
O=C(CSc1nc2ccccc2c(=O)n1CCCC(=O)N1CCCC1)NCc1ccco1		6.31 µM (active)
CN(C)CCn1c(CO)nc2c1c(=O)n(C)c(=O)n2C	-3.94% [at 11.4 µM]	
O=C(O)Cc1ccc2ocnc2c1	10.5%	
Cc1noc(C)c1-c1nc(NCc2cccs2)c2ccccc2n1		6.31 µM (active)
CCC(C)n1nnc2c(=O)oc3ccccc3c21 (stereo not given)	-20%	
Cc1ccc(NC(=O)c2sc3ccccc3c2Cl)nc1	-27.9%	
COc1ccc2c(c1)C(=NN)c1cc(OC)ccc1-2		20 µM (active)
N=c1sccn1CC(=O)Nc1cccc(Oc2ccccc2)c1	-7.61% [at 11.4 µM]	
C[C@@H](C(=O)O)c1ccc(C[C@@H]2CCCC2=O)cc1	7.6%	
